# Results as given in PubChem BioAssay.
# Values joined by “and” are separate entries in the source; they are usually repeats but may differ in a detail not shown here. Equal entries are not always repeated. Results filed as inconclusive are left out. Active and inactive are the calls of the source.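 Rule for the calls, unless noted: active = compounds whose cell count with miR-34 switched on is under 0.7 times the count with it off; inactive = the rest.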
# Legend:
# [1] = Wnt pathway potentiators raising nuclear beta-catenin – imaging, WNT3A-conditioned medium, mouse C2C12, NPC library, primary screen (AID 1117326; in the data active = nuclear beta-catenin stimulation mostly above about 4.2%, no sharp cut-off; inactive = mostly below about 10%; note: reference of the scale not given here); conditions: stronger effect = higher value
# [2] = stimulators of insulin release from INS-1E, primary screen, cell-based, 5 mM glucose, NPC library (AID 1117329;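 active = compound raises insulin release from rat beta cells at 5 mM glucose, no numeric limit stated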; note: reference of the scale not given here); conditions: rat INS-1E insulin secretion, at 10 µM, stronger effect = higher value
# [3] = growth inhibition of GSK3B-pretreated HCT116 cells – cell-based, CellTiter-Glo, 0.2 to 20 µM (AID 1117336;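 active = compounds lowering colon cancer cell viability after pretreatment blocking the GSK3B kinase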); conditions: HCT116 viability after GSK3B inhibitor, at 20 µM, stronger effect = higher value
# [4] = inhibition of endothelial tube formation, primary screen, imaging, VEGF stimulated, CD31 staining, tube area, NPC library (AID 1117340;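 active = compound that reduces growth-factor-driven endothelial tube area in a mixed cell culture, no cutoff stated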); conditions: VEGF-stimulated ADSC/ECFC co-culture, at 10 µM, stronger effect = higher value
# [5] = GLP1 release stimulators, primary, NCI-H716, NPC library (AID 1117341;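 active = compound raises GLP1 secretion from the human gut endocrine cells, with no numeric limit stated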; note: reference of the scale not given here); conditions: NCI-H716 cells, at 10 µM, stronger effect = higher value
# [6] = HCT116 colon cancer cell growth inhibition, primary screen, CellTiter-Glo luminescence, NPC library (AID 1117342;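 active = compounds that lower survival of HCT116 colon cancer cells in the luminescence readout, no numeric limit stated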); conditions: at 20 µM (top of the series)
# [7] = reduced SW480 viability measured with CellTiter-Glo, NPC library, primary (AID 1117343;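 active = compounds that lower viability of the colon cancer cells in the luminescence readout, with no numeric limit stated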); conditions: CellTiter-Glo luminescence; at 20 µM (top of the series) unless noted
# [8] = NPC library primary testing for decreased DLD-1 cell viability via CellTiter-Glo (AID 1117346;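 active = compounds that lower survival of DLD-1 colon cancer cells in the luminescence readout, no cutoff given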); conditions: DLD-1 viability, CellTiter-Glo luminescence; at 20 µM (top of the series)
# [9] = viability loss in pontine glioma line – cell-based, SU-DIPG-IV, MIPE4.0, CellTiter-Glo, qHTS, dose response (AID 1347063; cut-off not given, nearly all actives have AC50 up to about 30 µM;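 note: compound exposure lasted 48 hours before the viability readout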); conditions: CellTiter-Glo ATP luminescence
# [10] = viability loss with induced miR-34 in A549 – imaging, A549 dox-inducible miR-34, nuclei and caspase counts, primary screen (AID 1347080); conditions: A549 miR-34 inducible, Hoechst nuclei count, 48 h
# [11] = MELAS cybrid and Rieske KO viability enhancers – cell-based, MELAS cybrids, Rieske KO mouse fibroblasts, CellTiter-Glo, primary screen (AID 1508586;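 active = mean z-score across replicates of 1.96 or higher in either the MELAS or the Rieske mutant cell line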;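 note: z relative to plate mean and SD of compound and empty wells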); conditions: low glucose
# [12] = galactose survival enhancers in mitochondrial complex I cybrids – cell-based, galactose medium, ATP luminescence, primary screen (AID 1645843;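 active = z-score of at least 1.8 in each of two replicates, scored against plate mean and spread of sample wells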;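 note: positive z means more ATP and so rescue of galactose-driven cybrid death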); conditions: complex I mutant cybrid cells, 72 h, stronger effect = higher value
# [13] = P. berghei load reduction in hepatocytes – cell-based, HepG2, luciferase luminescence, HepG2 viability, primary screen (AID 624349; in the data active = parasite load remaining mostly below about 12%, no sharp cut-off; inactive = mostly above about 10%;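 note: 100% = mean of DMSO negative control wells on the same plate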); conditions: P. berghei liver stage in HepG2, luciferase luminescence, concentration not given here; parasite load remaining: stronger effect = lower value; viability: measured here: HepG2 viability without parasites
# [14] = viability loss in pontine glioma line – cell-based, JHH-DIPG-1, MIPE4.0, CellTiter-Glo, qHTS, dose response (AID 1347062; cut-off not given, nearly all actives have AC50 up to about 27 µM;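 for AC50: cells exposed to compound for two days before readout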); conditions: JHH-DIPG-1 viability, CellTiter-Glo ATP luminescence
# [15] = growth inhibition of DIPG cells – cell-based, MIPE4.0 library, CellTiter-Glo luminescence, qHTS (AID 1347066; cut-off not given, nearly all actives have AC50 up to about 30 µM;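 note: cells exposed to compound for 48 hours before readout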); conditions: SU-DIPG-VI viability, CellTiter-Glo ATP luminescence
# [16] = growth inhibition of DIPG cells – cell-based, MIPE5.0 library, qHTS (AID 1347068; cut-off not given, nearly all actives have IC50 up to about 30 µM); conditions: SU-DIPG-XXV viability
# [17] = viability loss in pontine glioma line – cell-based, SU-DIPG-XXV, MIPE5.0, CellTiter-Glo, qHTS, dose response (AID 1347065; cut-off not given, nearly all actives have AC50 up to about 26 µM;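 note: cells exposed to compound for 48 hours before ATP readout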); conditions: CellTiter-Glo ATP luminescence
# [18] = JHH-DIPG-1 glioma cell viability, MIPE5.0 library, CellTiter-Glo luminescence, qHTS (AID 1347067; cut-off not given, nearly all actives have AC50 up to about 26 µM;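 note: cells exposed to compound for 48 hours before readout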); conditions: JHH-DIPG-1 glioma viability, CellTiter-Glo ATP luminescence
# [19] = stronger effect = lower value, cell number ratio, induced over uninduced
# [20] = measured here: relative caspase fold change +Dox/-Dox
# [21] = measured here: total cells with miR-34 induction, stronger effect = lower value
# [22] = measured here: total cells without miR-34 induction
# [23] = MELAS cybrid survival, CellTiter-Glo 48 h, stronger effect = higher value
# [24] = Rieske KO mouse fibroblast survival, CellTiter-Glo 72 h
smiles,measurement,setting,value
COc1cc(C(C)=O)ccc1OCCCN1CCC(c2noc3cc(F)ccc23)CC1,nuclear beta-catenin stimulation,[1]; at 10 µM,1.5% (inactive)
same,nuclear beta-catenin stimulation,"[1]; stimulation, at 2 µM",0.5%
same,insulin secretion stimulation,[2],3.8% (inactive)
same,viability decrease,[3],66.1% (active)
same,tube area decrease,[4],16.7% (inactive)
same,GLP1 secretion stimulation,[5],6.5% (inactive)
same,inhibition of viability,[6],80.7% (active)
same,viability decrease (inhibition),[7],100% (active)
same,viability decrease (inhibition),[8],33.5% (inactive)
same,outcome,[9],inactive
same,fold change,[10]; [19],0.893 (inactive) and 0.919 (inactive)
same,fold change,[10]; [20],0.354 and 0.917
same,cell count,[10]; [21],6850 and 7430
same,cell count,[10]; [22],7670 and 8090
same,z-score,[11]; [23],-0.601 (inactive) and -0.433 (inactive)
same,z-score,[11]; [24],0.999 and 0.549
same,z-score,[12],-1.19 (inactive)
CCC(C)(C)c1ccc(CC(C)CN2C[C@@H](C)O[C@@H](C)C2)cc1 (stereo partly drawn),parasite load remaining,[13],32.9% (inactive)
same,viability,[13],99%
same,nuclear beta-catenin stimulation,[1]; at 10 µM,0.2% (inactive)
same,nuclear beta-catenin stimulation,"[1]; stimulation, at 2 µM",0.5%
same,insulin secretion stimulation,[2],-2.9% (inactive)
same,viability decrease,[3],23.9% (inactive)
same,tube area decrease,[4],-0.6% (inactive)
same,GLP1 secretion stimulation,[5],11.9% (inactive)
same,inhibition of viability,[6],10.2% (inactive)
same,viability decrease (inhibition),[7],83.9% (active)
same,viability decrease (inhibition),[8],55.5% (active)
same,outcome,[14],inactive
same,fold change,[10]; [19],0.818 (inactive) and 0.902 (inactive)
same,fold change,[10]; [20],0.996 and 1.18
same,cell count,[10]; [21],6710 and 9820
same,cell count,[10]; [22],8200 and 10900
same,z-score,[11]; [23],-0.995 (inactive) and -0.921 (inactive)
same,z-score,[11]; [24],-0.654 and -0.53
same,z-score,[12],-1.82 (inactive)
O=C(O)c1cccc(-c2noc(-c3ccccc3F)n2)c1,nuclear beta-catenin stimulation,[1]; at 10 µM,2.5% (inactive)
same,nuclear beta-catenin stimulation,"[1]; stimulation, at 2 µM",4.8%
same,insulin secretion stimulation,[2],0% (inactive)
same,viability decrease,[3],8.8% (inactive)
same,tube area decrease,[4],-5.7% (inactive)
same,GLP1 secretion stimulation,[5],2.2% (inactive)
same,inhibition of viability,[6],15.5% (inactive)
same,viability decrease (inhibition),[7],2.3% (inactive)
same,viability decrease (inhibition),[8],-11% (inactive)
same,outcome,[9],inactive
same,outcome,[15],inactive
same,outcome,[16],inactive
same,fold change,[10]; [19],0.927 (inactive)
same,fold change,[10]; [20],0.71
same,cell count,[10]; [21],10200
same,cell count,[10]; [22],11000
same,z-score,[11]; [23],-0.357 (inactive)
same,z-score,[11]; [24],0.633
COC(=O)N[C@H](C(=O)N[C@@H](Cc1ccccc1)[C@@H](O)CN(Cc1ccc(-c2ccccn2)cc1)NC(=O)[C@@H](NC(=O)OC)C(C)(C)C)C(C)(C)C,parasite load remaining,[13],62.2% (inactive)
same,viability,[13],276%
same,nuclear beta-catenin stimulation,[1]; at 10 µM,2.9% (inactive)
same,nuclear beta-catenin stimulation,"[1]; stimulation, at 2 µM",0.8%
same,insulin secretion stimulation,[2],2.15% (inactive)
same,viability decrease,[3],-7% (inactive)
same,tube area decrease,[4],82.7% (active)
same,GLP1 secretion stimulation,[5],-0.7% (inactive)
same,inhibition of viability,[6],5.8% (inactive)
same,viability decrease (inhibition),[7],-2% (inactive)
same,viability decrease (inhibition),[8],-6.7% (inactive)
same,outcome,[14],inactive
same,outcome,[15],inactive
same,fold change,[10]; [19],0.809 (inactive)
same,fold change,[10]; [20],0.911
same,cell count,[10]; [21],8470
same,cell count,[10]; [22],10500
same,z-score,[11]; [23],-0.0891 (inactive)
same,z-score,[11]; [24],-1.39
same,z-score,[12],0.325 (inactive)
COc1cc(NCc2ccc3nc(N)nc(N)c3c2C)cc(OC)c1OC,nuclear beta-catenin stimulation,[1]; at 10 µM,40.4% (active)
same,nuclear beta-catenin stimulation,"[1]; stimulation, at 2 µM",71.7%
same,insulin secretion stimulation,[2],3.6% (inactive)
same,viability decrease,[3],105% (active)
same,tube area decrease,[4],60.1% (active)
same,GLP1 secretion stimulation,[5],2.9% (inactive)
same,inhibition of viability,[6],94.9% (active)
same,viability decrease (inhibition),[7],142% (active)
same,viability decrease (inhibition),[8],70.6% (active)
same,AC50,[14],18.7 µM (active)
same,AC50,[17],2.95 µM (active)
same,AC50,[15],20.9 µM (active)
same,AC50,[18],2.63 µM (active)
O=C(O)[C@H](O)c1ccccc1,nuclear beta-catenin stimulation,[1]; at 10 µM,3.7% (inactive)
same,nuclear beta-catenin stimulation,"[1]; stimulation, at 2 µM",3.1%
same,insulin secretion stimulation,[2],-0.6% (inactive)
same,viability decrease,[3],-6.9% (inactive)
same,tube area decrease,[4],-9.1% (inactive)
same,GLP1 secretion stimulation,[5],1.8% (inactive)
same,inhibition of viability,[6],-5.47% (inactive)
same,viability decrease (inhibition),[7],-30.4% (inactive)
same,viability decrease (inhibition),[8],-21.9% (inactive)
same,fold change,[10]; [19],0.975 (inactive)
same,fold change,[10]; [20],0.478
same,cell count,[10]; [21],5430
same,cell count,[10]; [22],5570
CCCCCCCCCCCCCCCC(=O)O,nuclear beta-catenin stimulation,[1]; at 10 µM,0.3% (inactive)
same,nuclear beta-catenin stimulation,"[1]; stimulation, at 2 µM",1.7%
same,insulin secretion stimulation,[2],2.3% (inactive)
same,viability decrease,[3],2.25% (inactive)
same,tube area decrease,[4],-25.4% (inactive)
same,GLP1 secretion stimulation,[5],0.3% (inactive)
same,inhibition of viability,[6],-38.8% (inactive)
same,viability decrease (inhibition),[7],32.7% (inactive)
same,viability decrease (inhibition),[8],8.5% (inactive)
same,fold change,[10]; [19],1.03 (inactive)
same,fold change,[10]; [20],1.12
same,cell count,[10]; [21],5900
same,cell count,[10]; [22],5710
O=C(O)c1c(Cl)c(Cl)c(Cl)c(Cl)c1-c1c2cc(I)c(=O)c(I)c-2oc2c(I)c(O)c(I)cc12,nuclear beta-catenin stimulation,[1]; at 10 µM,-2.4% (inactive)
same,nuclear beta-catenin stimulation,"[1]; stimulation, at 2 µM",-0.6%
same,insulin secretion stimulation,[2],-1.2% (inactive)
same,viability decrease,[3],96.7% (active)
same,tube area decrease,[4],23.9% (inactive)
same,GLP1 secretion stimulation,[5],-4.3% (inactive)
same,inhibition of viability,[6],91.6% (active)
same,viability decrease (inhibition),[7],90.7% (active)
same,viability decrease (inhibition),[8],73.4% (active)
same,AC50,[17],3.32 µM (active)
same,AC50,[18],8.33 µM (active)
O=C(Nc1cccc2c(=O)cc(-c3nn[nH]n3)oc12)c1ccc(OCCCCc2ccccc2)cc1,parasite load remaining,[13],45% (inactive)
same,viability,[13],94.5%
same,nuclear beta-catenin stimulation,[1]; at 10 µM,0.3% (inactive)
same,nuclear beta-catenin stimulation,"[1]; stimulation, at 2 µM",-0.2%
same,insulin secretion stimulation,[2],2.85% (inactive)
same,viability decrease,[3],108% (active)
same,tube area decrease,[4],-18.5% (inactive)
same,GLP1 secretion stimulation,[5],21.5% (active)
same,inhibition of viability,[6],112% (active)
same,viability decrease (inhibition),[7],125% (active)
same,viability decrease (inhibition),[8],88.8% (active)
same,outcome,[15],inactive
same,fold change,[10]; [19],0.93 (inactive) and 0.898 (inactive)
same,fold change,[10]; [20],0.309 and 1.37
same,cell count,[10]; [21],5160 and 10700
same,cell count,[10]; [22],5550 and 12000
same,z-score,[11]; [23],0.447 (inactive) and -0.129 (inactive)
same,z-score,[11]; [24],0.183 and 0.319
same,z-score,[12],1.36 (inactive)
